Measured values reported in PubChem BioAssay (Tox21).
Results filed as inconclusive are left out. Active and inactive are the calls of the source. Unless noted, calls come from the whole dose curve; as a rule, active = well fitted curve in the direction sought with a large enough effect in the repeat runs; inconclusive = weak or mixed curves; inactive = no such curve, though single readings can be large; an effect the other way counts as inactive or inconclusive.

What was measured:
[1] = qHTS assay for small molecules that induce genotoxicity in human embryonic kidney cells expressing luciferase-tagged ATAD5 (AID 651632); note: nearly all actives have a fitted effect of over 15% in size
Procedure, shortened: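 Quantitative HTS in HEK293T expressing luciferase-tagged ATAD5, whose levels rise upon DNA damage. Exposure ran 16 hr at 37C and 5% CO2, with luminescence read 30 min after Amplite addition at room temperature.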

[2] = qHTS assay for small molecule disruptors of the mitochondrial membrane potential - cell viability (AID 720634; calls by dose curve;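 note: human HepG2 liver cancer cells; series mostly up to about 83 µM; nearly all actives have a fitted effect of over 20% in size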)
Procedure, shortened: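 ATP-based luminescent viability readout (CellTiter-Glo, 30 min, room temperature) in HepG2 cells multiplexed with the m-MPI membrane potential dye; compound exposure lasted 1 hr at 37 C.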

[3] = qHTS assay to test for compound auto fluorescence at 535 nm (green) in HepG2 cells (AID 720675)
[4] = qHTS assay to test for compound auto fluorescence at 590 nm (red) in HEK293 cells (AID 720679)
Procedure, shortened: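 Red autofluorescence, HEK293 cells: 2,000 cells/well; attach 4-5 hr 37C; add 23 nL cpd or DMSO; incubate o/n 37C 5% CO2; read Ex540/Em590; Rose Bengal sodium reference.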

[5] = qHTS assay to test for compound auto fluorescence at 535 nm (green) in HEK293 cells (AID 720680)
[6] = qHTS assay to test for compound auto fluorescence at 590 nm (red) in HepG2 cell free culture (AID 720684)
Procedure, shortened: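 Rose Bengal sodium served as the reference for red signal. Test compounds were dispensed into serum-containing MEM (10% FBS) without cells, and plates were read at 540/590 nm.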

[7] = qHTS assay to test for compound auto fluorescence at 460 nm (blue) in HepG2 cell free culture (AID 720685)
Procedure, shortened: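 Cell-free plates of MEM plus 10% FBS received 23 nL compound or DMSO vehicle; blue-channel (405/460 nm) intensity scored against triamterene as reference fluorophore.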

[8] = qHTS assay to test for compound auto fluorescence at 535 nm (green) in HepG2 cell free culture (AID 720686)
[9] = qHTS assay to identify small molecule antagonists of the glucocorticoid receptor (GR) signaling pathway - cell viability counter screen (AID 720693); note: nearly all actives have a fitted effect of over 55% in size; note: potency is the fitted concentration of half-maximal effect
[10] = qHTS assay to identify small molecule antagonists of the thyroid receptor (TR) signaling pathway - cell viability counter screen (AID 743064); note: nearly all actives have a fitted effect of over 50% in size; note: potency is the fitted concentration of half-maximal effect
Procedure, shortened: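 Fluorescence from CellTiter-Fluor, added after 23.5 h exposure at 37 °C, reported viability of GH3.TRE-Luc cells co-treated with compound and 1 nM T3. Measured in the same wells as the luciferase TR readout.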

[11] = qHTS assay to identify small molecule antagonists of the thyroid receptor (TR) signaling pathway (AID 743065); note: nearly all actives have a fitted effect of over 55% in size; note: potency is the fitted concentration of half-maximal effect
Procedure, shortened: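 GH3.TRE-Luc rat pituitary cells (two TREs driving luciferase) were dosed with compound, then stimulated with 1 nM T3 (final) for 23.5 h at 37 C. ONE-Glo luminescence was the read-out, with CellTiter-Fluor fluorescence as the cytotoxicity counter-screen.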

[12] = qHTS assay to identify small molecule antagonists of the estrogen receptor alpha (ER-alpha) signaling pathway - cell viability counter screen (AID 743074; calls by dose curve;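 note: HEK293 cells carrying ER-alpha-UAS-bla reporter stimulated with 17beta-estradiol; nearly all actives have a fitted effect of over 45% in size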)
[13] = qHTS assay to identify small molecule antagonists of the estrogen receptor alpha (ER-alpha) signaling pathway using the BG1 cell line - cell viability counter screen (AID 743081);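 note: compound given together with 17beta-estradiol as the ER stimulus; series mostly up to about 70 µM; nearly all actives have a fitted effect of over 45% in size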
Aromatase (Homo sapiens) = Aromatase (Homo sapiens) (UniProt P11511); assay: qHTS assay to identify aromatase inhibitors (AID 743083); note: series mostly up to about 70 µM; nearly all actives have a fitted effect of over 55% in size
[14] = qHTS assay to identify aromatase inhibitors - cell viability counter screen (AID 743084);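 note: cells stimulated with testosterone during compound exposure; nearly all actives have a fitted effect of over 55% in size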
[15] = qHTS assay to identify small molecule that activate the aryl hydrocarbon receptor (AhR) signaling pathway - cell viability counter screen (AID 743086);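 note: HepG2 liver cells carrying the AhR DRE luciferase reporter; series mostly up to about 70 µM; nearly all actives have a fitted effect of over 45% in size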
Procedure, shortened: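 HepG2-AhR-luc (HG2L7.5c1) cells, 4000/well, treated 24 h at 37 C with compound; viability measured as CellTiter-Fluor fluorescence after 30 min in the same wells as the luciferase read.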

[16] = qHTS assay to identify small molecule phospholipidosis (PLD) inducers (AID 1259344; active = well fitted curve in the direction sought with a large enough effect; an effect the other way counts as inactive or inconclusive)
Procedure, shortened: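 Read-out is LipidTOX Red fluorescence (ex 595/em 615) imaged in HepG2 cells after 24 h compound exposure at 37 C, with Hoechst nuclear counterstain (ex 352/em 461) allowing per-cell normalisation.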

[17] = qHTS assay for small molecules that induce genotoxicity in human embryonic kidney cells expressing luciferase-tagged ATAD5 - cell viability (AID 651634; calls by dose curve; note: nearly all actives have a fitted effect of over 25% in size)
Procedure, shortened: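 After 15.5 hr incubation with compound at 37C, 5% CO2, HEK293T ATAD5-luciferase cells received CellTiter-Fluor reagent; fluorescence intensity was quantified following 30 min at 37C.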

[18] = qHTS assay to identify small molecule antagonists of the androgen receptor (AR) signaling pathway using the MDA cell line - cell viability counter screen (AID 743041; note: nearly all actives have a fitted effect of over 45% in size)
Procedure, shortened: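 Cytotoxicity counter screen: MDA-kb2 AR-luc cells, compound + R1881, 16 h, 37C, 0% CO2; CellTiter-Fluor added at 15.5 h, fluorescence read after 30 min.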

[19] = tested on: thyroid hormone receptor (rat, GH3 cells); assay: qHTS assay to identify small molecule agonists of the thyroid receptor (TR) signaling pathway (AID 743066; calls by dose curve)
% is set by controls: 0 for no effect and ±100 for the full control effect.

Aromatase (Homo sapiens), sequence (P11511 whole entry, looked up): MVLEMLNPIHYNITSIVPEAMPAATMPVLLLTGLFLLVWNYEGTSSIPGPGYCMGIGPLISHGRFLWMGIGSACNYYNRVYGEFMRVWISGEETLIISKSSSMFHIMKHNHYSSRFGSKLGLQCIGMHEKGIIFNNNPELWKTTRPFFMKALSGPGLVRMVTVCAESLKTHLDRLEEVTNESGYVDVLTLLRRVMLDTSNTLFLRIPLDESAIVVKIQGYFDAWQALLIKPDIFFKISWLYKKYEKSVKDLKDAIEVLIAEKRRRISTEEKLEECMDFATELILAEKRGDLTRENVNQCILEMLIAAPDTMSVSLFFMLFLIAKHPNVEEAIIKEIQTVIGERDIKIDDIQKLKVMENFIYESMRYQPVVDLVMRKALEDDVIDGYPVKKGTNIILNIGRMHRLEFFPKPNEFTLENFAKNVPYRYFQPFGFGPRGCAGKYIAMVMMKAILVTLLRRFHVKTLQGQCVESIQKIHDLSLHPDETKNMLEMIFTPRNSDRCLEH

c1ccc(C2(N3CCCC3)CCCCC2)cc1
active: Potency [9] 26.8 µM | Potency [10] 16.8 µM | Potency [11] 13.3 µM
inactive: Potency [1] | Potency [2] | Potency [3] | outcome [4] | Potency [5] | outcome [6] | Potency [7] | Potency [8] | Potency [12] | Potency [13] | Potency (Aromatase (Homo sapiens)) | Potency [14] | Potency [15] | Potency [16]

CN[C@@]1(c2ccccc2Cl)CCCCC1=O
inactive: Potency [1] | Potency [17] | Potency [2] | Potency [3] | outcome [4] | Potency [5] | outcome [6] | Potency [7] | Potency [8] | Potency [9] | Potency [18] | Potency [10] | Potency [11] | Potency [19] | Potency [12] | Potency [13] | Potency (Aromatase (Homo sapiens)) | Potency [14] | Potency [15] | PLD induction [16] -4.46% [at 7.66 µM]

C1CN(P2(N3CC3)=NP(N3CC3)(N3CC3)=NP(N3CC3)(N3CC3)=N2)CCO1 (stereo not drawn)
inactive: Potency [1] | Potency [17] | Potency [2] | Potency [3] | outcome [4] | Potency [5] | outcome [6] | Potency [7] | Potency [8] | Potency [9] | Potency [18] | Potency [10] | Potency [11] | Potency [19] | Potency [13] | Potency (Aromatase (Homo sapiens)) | Potency [14] | Potency [15] | PLD induction [16] 0.928% [at 7.66 µM]

O=C1CN=C(c2ccccc2)c2cc(Cl)ccc2N1
inactive: Potency [1] | Potency [17] | Potency [2] | Potency [3] | outcome [4] | Potency [5] | outcome [6] | Potency [7] | Potency [8] | Potency [9] | Potency [18] | Potency [10] | Potency [19] | Potency [12] | Potency (Aromatase (Homo sapiens)) | Potency [14] | Potency [15] | Potency [16]

C[C@@H]1[C@H]2Cc3ccc(O)cc3[C@]1(C)CCN2C
inactive: Potency [1] | Potency [17] | Potency [2] | Potency [3] | outcome [4] | Potency [5] | outcome [6] | Potency [7] | Potency [8] | Potency [9] | Potency [18] | Potency [19] | Potency [12] | Potency [13] | Potency [14] | Potency [15] | Potency [16]
active: Potency [11] 50.2 µM

CCC1C(C)=NN=C(c2ccc(OC)c(OC)c2)c2cc(OC)c(OC)cc21 (stereo not drawn)
inactive: Potency [17] | Potency [2] | Potency [3] | outcome [4] | Potency [5] | outcome [6] | Potency [7] | Potency [8] | Potency [18] | Potency [10] | Potency [11] | Potency [19] | Potency [12] | Potency [13] | Potency (Aromatase (Homo sapiens)) | Potency [14] | Potency [15] | Potency [16]

Cc1nnc2n1-c1ccc(Cl)cc1C(c1ccccc1Cl)=NC2
inactive: Potency [2] | Potency [3] | outcome [4] | Potency [5] | outcome [6] | Potency [7] | Potency [8] | Potency [9] | Potency [18] | Potency [10] | Potency [11] | Potency [19] | Potency [12] | Potency [13] | Potency (Aromatase (Homo sapiens)) | Potency [14] | Potency [15] | Potency [16]
